The values below come from PubChem BioAssay (NCI).

This experiment deals with HL-60(TB) leukemia. Briefly: NCI-60 one-dose screen, 48 h (100 = growth as untreated, 0 = no growth, -100 = all killed). The following applies: 10 µM unless noted.

The structures appear in SMILES notation. About 83,000 compounds went through this panel and 20% of them were active in at least one assay; those are over-represented in the sample as a whole.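 Values shown are percent growth following 48 h exposure of cells in 96-well plates to a single concentration of compound; below 10 was considered active.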 A number with no mark means an inactive call. Active and inactive are the calls of the source.

Consider `O=C1CCC(C(=O)NCCNCCNC(=O)C2CCC(=O)N2)N1` (centres undefined), for which the growth is 89.2%. The result for `C[C@@H](NC(=O)c1ncnc(N)c1Cl)c1ncc(C(=O)Nc2cc(C(F)(F)F)c(Cl)cn2)s1` reads 35.4%; that for `COc1ccc(NC(=O)Cn2c(=O)sc3c(-c4ccc(Cl)cc4)cc(-c4ccc(Cl)cc4)nc32)cc1`, 80%; that for `OC(c1cc(-c2cccc(Cl)c2)nc2ccccc12)C1CCCCN1` (centres undefined), -63.1% (active). With `O=C(Nc1ccc(-n2ccc3c(NC(=O)c4ccccc4)ncnc32)cc1)Nc1ccc(Cl)c(Cl)c1`, the growth is 62.1%.

Consider `CCCCn1c(=O)c2c(nc3n2CCCN3CCc2ccc(OCC(=O)NCCN(CC)CC)cc2)n(CCCC)c1=O`, for which the growth is 67.3%. `COc1cc(/C(Cl)=C/C=C/C(=O)c2c(C)[n+]([O-])c3ccc(Cl)cc3[n+]2[O-])cc(OC)c1OC`: the growth is 11.9%. On to `N#Cc1c(-c2ccccc2)cc(-c2ccc(Nc3nc(Nc4ccc(Cl)cc4)nc(Nc4ccc(Cl)cc4)n3)cc2)nc1N`, for which the growth was 15.6%.

For `O=C(CCCCCCC(=O)Nc1ccccc1)NO`, the growth was -0.31% (active). The value for `O=C(N/N=C/c1ccc([N+](=O)[O-])cc1)c1ccc2nc(-c3ccc(Cl)cc3)[nH]c2c1` was 6.58% (active).

Take `Cn1cc(-c2csc(-c3cccc(F)c3)n2)c2cccnc21`: the growth was 2.72% [100 µM] (active).

For `Clc1ccc2c(NCCCNc3nccc(Nc4ccc(Br)cc4)n3)ccnc2c1`, the growth is -69.2% (active). As to `O=c1c(Cc2ccc(F)cc2)cc(-c2ccccc2)nn1C/C(=N/O)c1ccccc1`, the growth is 24.8%. `COc1ccc(/C=c2\c(=O)n(-c3ccccc3)c3nn4c(=O)c(=O)[nH]nc4n23)cc1`: the growth is 112%. Take `Cn1ccc(=O)nc1`: the growth was 105%. For `Cc1ccc(N)c(O)c1`, the growth is 128%. As to `N#CC1=C(N)Oc2c(ccc3ccccc23)C1c1cc2ccccc2n2nnnc12` (centres undefined), the growth was -32.7% (active).

As for `CC1=CC(=NN=c2cc(C)n([O-])c(C)c2)C=C(C)[N+]1=O`, the growth was 37.6%. In the case of `OC(c1cccc(C(F)(F)F)c1)c1cnccc1NC1CCCCCC1` (centres undefined), the growth was -30.7% (active). As for `Oc1ccccc1-c1nnco1`, the growth is 96%. The result for `Cc1cc(C)c(C(=O)c2cccs2)c(C)c1` reads 98.3%. For `Cc1[nH]n(-c2ccccc2)c(=O)c1C=NC(=S)C(N)=S`, the growth is 102%.

As for `NCCC(=O)c1ccc(Cl)cc1`, the growth was 95.6%. Consider `CC1(C)N=C(N)N=C(N)N1c1cc(Cl)ccc1Cl`, for which the growth is 53.7%. For `CC1(O)CCC(Nc2cc(-c3ccc(C(F)(F)F)cc3)c(C#N)c3nc4ccccc4n23)CC1` (centres undefined), the growth was 63%. The value for `CC(=O)NCC1c2c(n(C)c3c(Cl)c(Cl)ccc23)C(=O)NC1(C)C` (centres undefined) was 84%.

With `CN(C)C(=O)OCc1nc2c(N3CCOCC3)nc(-c3ccccc3)nc2n1C`, the growth is -29.2% (active). With `O=C(CCN1CCCC1)Nc1ccc2c(NCCCCc3ccccc3)c3ccccc3nc2c1`, the growth is -62.3% (active). On to `CCCCc1nc(Cl)c(CO)n1Cc1ccc(-c2ccccc2-c2nn[nH]n2)cc1`, for which the growth is 110%. In the case of `C=C(Cl)COC(=O)C(C)(C)O`, the growth is 103%. The result for `COc1ccc2[nH]c(O)c(/C=c3/cc4c(c(-c5cc(OC)c(OC)c(OC)c5)n3)=Nc3ccccc3-4)c2c1` reads 58.8%.

For `CCN(CC)CCC(CNc1c(C)cnc2cc(Cl)ccc12)c1ccc(Cl)c(Cl)c1` (centres undefined), the growth is 51.5%. On to `COc1cc(C(C)(C)C)cc(OC)c1C(O)(c1c(OC)cc(C(C)(C)C)cc1OC)c1c(OC)cc(C(C)(C)C)cc1OC`, for which the growth was -63.7% (active).

As to `Brc1ccc2c(c1)c(-c1nc(-c3c[nH]c4ncccc34)cs1)cn2CCCN1CCCCC1`, the growth was 13.3%. Turning to `O=C(O)c1ccc([N+](=O)[O-])cc1S(=O)(=O)O`, the growth is 108%. With `O=C(Cn1cc(COc2ncnc3c2cnn3-c2ccccc2)nn1)Nc1cccc2ccccc12`, the growth was 101%. For the compound `Cc1cc(O)c2cc3c(O)c(O)ccc3cc2c1`, the growth is 82.7%. The value for `COc1ccc(-c2nnc(-c3ccc4c(c3)nc(-c3ccccc3)n4C3CCCCC3)o2)cc1` was 17.2%.

As for `CCOC(=O)c1c(-c2ccc(Cl)cc2)c(C#N)c(=O)n(-c2ccccc2CC)c1N`, the growth is 144%. For the compound `Cc1ncc(C(=O)Nc2ccc(CN3CCN(C)CC3)c(C(F)(F)F)c2)cc1C#Cc1ccc(N)nc1`, the growth was 17.6%. Regarding `Cn1cc(-c2ccc3ncc(-c4ccc(CC(=O)Nc5cc(C(C)(C)C)nn5C)cc4)cc3c2)cn1`, the growth was -36.7% [30 µM] (active).

Regarding `C[n+]1ccc(CCc2c[nH]c3ccccc23)cc1`, the growth is 90.6%. As to `O=C(CN1C=NC2C(N3CCOCC3)=NC=NC21)c1cccc2ccccc12` (centres undefined), the growth is 103%. As to `COc1ccc(-c2cc(C(=O)N3N=C(c4ccc(N)cc4)CC3c3ccc(Cl)cc3)c3cc(OC)ccc3n2)cc1` (centres undefined), the growth was 4.62% (active).

For the compound `C[C@H]1[C@H]2C3=CC[C@@H]4[C@@]5(C)C/C(=C/c6ccco6)C(=O)C(C)(C)[C@@H]5CC[C@@]4(C)[C@]3(C)CC[C@@]2(C(=O)N2CCOCC2)CC[C@@H]1C`, the growth is 14.7%. For `COc1ccc(OC)c(Nc2nnc(-c3ccc(O)c(OC)c3)o2)c1`, the growth was 87.3%.

For `CC(=O)c1ccc(NC(=O)CSc2nnc(-c3cc(-c4ccc(C)cc4)nc4ccccc34)o2)cc1`, the growth was 80.6%. As to `CC(O)/C=C/C=C/C(O)CC/C=C/C(=O)NCC(C)(C)O` (centres undefined), the growth was 81.1%.

For `Brc1cccc(-c2nc(-c3ccc4c(c3)OCCO4)co2)c1`, the growth is 29.1% [25 µM]. On to `CCCCCCCCCCCC(c1ccccc1)N(C)C` (centres undefined), for which the growth is 104%. `CCOC(=O)C(=Cc1ccccc1[N+](=O)[O-])C(=O)OCC`: the growth is -26.5% (active). `Cc1cc(N)cc(C)c1-c1c(Br)cc(N)cc1Br`: the growth is 10.4%. As to `O=C(Nc1ccc(-n2cc(-c3ccncc3)c(-c3ccc(O)c(Cl)c3)n2)cc1)Nc1cccc(Cl)c1Cl`, the growth is 78.8%. As for `O=C(/C=C/c1cccnc1)/C=C/c1cccnc1`, the growth is -43.4% (active).

`CC(=O)O[C@H]1CC[C@@]2(C)C(=CC[C@@H]3[C@@H]2CC[C@]2(C)C(=O)N(O)C(=O)C[C@@H]32)C1`: the growth is 105%.

With `O=C(O)c1ccccc1C(F)(F)F`, the growth is 100%. As for `Cc1cc(C)c2nc(Nc3nc(C)c(C)c(=O)[nH]3)nc(C)c2c1`, the growth is -10.2% (active). Regarding `COc1cc2nccc(Oc3ccc(NC(=O)C4(C(=O)Nc5c(F)cc(F)cc5F)CC4)cc3)c2cc1Oc1ccc(N)cn1`, the growth was 38.3%.

For the compound `COc1ccc(/C=C(\C#N)n2nnc3cc(Cl)ccc32)cc1`, the growth was -6.14% (active). As for `O=C(c1c[nH]c2ccccc12)C(Sc1nc2ccccc2c(=O)[nH]1)c1ccccc1` (centres undefined), the growth is 93.1%.

As to `Fc1ccc(/C=C/[C@@H]2C[C@@H](F)CCO2)cc1`, the growth was 56.1%. In the case of `COc1ccc(-c2nc3sccn3c2-c2ccnc(NCCCNS(=O)(=O)c3ccc4ccccc4c3)n2)cc1`, the growth is 66.1%. On to `CN(C)CSc1nc2ccccc2s1`, for which the growth is 101%. Take `CC(=O)CC[C@H]1C(=O)N[C@@H](C(C)C)C(=O)N[C@@H](Cc2cc(O)cc(F)c2)C(=O)N2CCC[C@H](N2)C(=O)O[C@H](/C(C)=C/C=C/C(=O)OC(C)(C)C)C/C=C/C=C/[C@H](O)[C@H](C)[C@H]1O`: the growth was 56%. The value for `NC(C(=O)O)c1ccc([N+](=O)[O-])cc1` (centres undefined) was 95.8%. Turning to `CCOC(=O)NNc1cccc(Cl)c1`, the growth was 110%. The value for `C[C@H]1c2ccccc2CN1CCCOc1cc2c(cc1OCC1CC1)C1(CCCC1)C(N)=N2` was 31%; that for `CC1CN=C(c2cccc(-c3ccc(-c4ccccc4)o3)c2)N1` (centres undefined) was -46.1% (active). Take `C[C@H]1[C@H](C)CC[C@]2(C(=O)O)CC[C@]3(C)C(=CC[C@@H]4[C@@]5(C)C[C@@H](Cc6cn([C@@H]7O[C@H](CO)[C@@H](O)[C@H](O)[C@H]7O)nn6)[C@H](O)C(C)(C)[C@@H]5CC[C@]43C)[C@H]12`: the growth was 91%.

For the compound `COc1ccc2c(c1)N(CCO)C1=C(C(=O)OC1)C2c1cccc(Br)c1` (centres undefined), the growth is -26.3% (active). `COc1ccc(C2[C@@H](Cl)C(=O)N2c2cc(OC)c(OC)c(OC)c2)cc1Cl` (some centres undefined): the growth was -30.3% (active). In the case of `C=CCOC(=O)C1=C(C)NC2=C(C(=O)CCC2)C1c1ccc(F)cc1` (centres undefined), the growth is 87.8%.

As to `COc1cc2c(c(OC)c1OC)CCC(c1cccc(NC(=O)c3cccc(Br)c3)c1)O2` (centres undefined), the growth was 97%. The value for `COc1ccc(Cn2cc(C(=O)N=Nc3c(O)[nH]c4c(Cl)cccc34)nn2)cc1` was 97.4%; that for `Nc1c(C(=O)Nc2cccc(Br)c2)sc2nc3c(cc12)C(=O)CCC3` was 49.7%. The result for `CNCc1cccc2c1OCCOCCN(C)C(=O)CN(C)S(=O)(=O)c1ccc(cc1)-c1cnc(N)c(n1)C(=O)N2` reads -32.9% (active); that for `COc1ccc2c(CCCc3ccc(Cl)cc3Cl)c3[n+](cc2c1OC)CCc1cc2c(cc1-3)OCO2`, -41.4% (active); that for `Cc1c(Br)cccc1NC(=O)c1sc2nc3c(cc2c1N)CN(Cc1ccccc1)CC3`, -30.5% (active).

As for `COC(=O)/C=C1/CCC2C3CCC4=CC(=O)C(Br)CC4(C)C3C(=O)CC12C` (centres undefined), the growth is 75.1%.
